This passage reports outcome and AC50 results from PubChem BioAssay (EPA / NIEHS).

Inconclusive results are not listed. Active and inactive are the calls of the source. How the source made its calls: active means hit-call score of the fitted dose curve at least 0.9, where 1 is the maximum; inconclusive means response in the unintended direction; inactive means score below 0.9.

Assay [1] can be described thus: ATG_XTT_Cytotoxicity: Cytotoxicity Assessment in the Attagene TRANS-FACTORIAL HepG2 Assay (AID 2283584). A digest of the protocol:
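XTT readout of cell number in transfected HepG2 cells, 24 h post-dosing; DMSO serves as negative control and baseline, with activity taken as loss of viability signal.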

Assay [2] concerns the target Cellular tumor antigen p53 (Homo sapiens) (UniProt P04637). Put plainly: TOX21_p53_BLA_p2_ratio: Tox21 HCT-116 p53 Agonism Beta-lactamase Assay, Ratio, Phase 2 (AID 2283592). The method in brief:
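Readout: blue/green (460/530 nm) FRET emission ratio after 2 h CCF4-AM loading at room temperature, excitation 405 nm. HCT116 p53 bla cells, 16 h compound exposure at 37C, 5% CO2; agonist direction fitted against DMSO baseline.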

Assay [3] in a line: TOX21_p53_BLA_p3_viability: Viability Assessment in the Tox21 HCT-116 p53 Agonism Beta-lactamase Assay, Phase 3 (AID 2283593).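 Further: cells exposed to compound for 16 h before reading.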 A digest of the protocol:
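Cellular ATP was quantified by CellTiter-Glo luminescence, read after 30 min at room temperature. Beforehand, HCT116 cells (4000/well) received compound 5 h post-seeding, 217-fold diluted from DMSO, then incubated 16 h at 37C.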

A short description of assay [4]: TOX21_p53_BLA_p4_viability: Viability Assessment in the Tox21 HCT-116 p53 Agonism Beta-lactamase Assay, Phase 4 (AID 2283597).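 Further: hits lower the luminescence signal meaning cytotoxicity.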 The method in brief:
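ATP content by CellTiter-Glo luminescence, 30 min RT, read after the beta-lactamase ratio step. Cells: HCT116, 4000/well, compound added after 5 h, exposure 16 h at 37C. Signal loss = reduced viability.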

In assay [5] the target is Cellular tumor antigen p53 (Homo sapiens) (UniProt P04637). Put plainly: TOX21_p53_BLA_p5_ratio: Tox21 HCT-116 p53 Agonism Beta-lactamase Assay, Ratio, Phase 5 (AID 2283599). The method in brief: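 Beta-lactamase reporter ratio (blue 460 nm over green 530 nm, 405 nm excitation) after 2 h CCF4-AM loading, in HCT-116 cells exposed 16 h at 37 C to compounds pinned at 217-fold dilution. Increases relative to DMSO baseline scored.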
Sequence of Cellular tumor antigen p53 (Homo sapiens) (P04637 whole entry, looked up): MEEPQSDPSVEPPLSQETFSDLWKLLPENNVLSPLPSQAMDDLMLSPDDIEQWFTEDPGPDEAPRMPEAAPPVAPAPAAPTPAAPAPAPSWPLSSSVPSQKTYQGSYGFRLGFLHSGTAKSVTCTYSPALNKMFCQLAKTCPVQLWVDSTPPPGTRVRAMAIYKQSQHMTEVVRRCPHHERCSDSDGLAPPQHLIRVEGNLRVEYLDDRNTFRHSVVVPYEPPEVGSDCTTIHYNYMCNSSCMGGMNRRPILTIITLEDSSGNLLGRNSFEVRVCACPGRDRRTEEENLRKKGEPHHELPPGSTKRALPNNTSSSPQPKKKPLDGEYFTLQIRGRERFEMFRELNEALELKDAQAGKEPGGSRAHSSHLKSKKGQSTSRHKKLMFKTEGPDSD

A short description of assay [6]: TOX21_p53_BLA_p5_viability: Viability Assessment in the Tox21 HCT-116 p53 Agonism Beta-lactamase Assay, Phase 5 (AID 2283600). The method in brief: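 ATP luminescence (CellTiter-Glo, 30 min, RT) served as the viability read-out, with loss of signal indicating cytotoxicity. Compounds in DMSO were pinned at a 217-fold dilution onto 4000 cells/well and incubated 16 h, 37C.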

For assay [7], the target named is Cellular tumor antigen p53 (Homo sapiens) (UniProt P04637). The assay can be described thus: TOX21_p53_BLA_p4_ratio: Tox21 HCT-116 p53 Agonism Beta-lactamase Assay, Ratio, Phase 4 (AID 2283601). The method in brief: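 Signal is the blue/green (460nm/530nm) ratio of cleaved versus uncleaved CCF4-AM substrate, read after 2 h substrate loading. Cells were HCT116 carrying the p53-responsive beta-lactamase reporter, dosed 16 h at 37C, 5% CO2; CellTiter-Glo measured in parallel.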

Assay [8] shares this target. Put plainly: TOX21_p53_BLA_p3_ratio: Tox21 HCT-116 p53 Agonism Beta-lactamase Assay, Ratio, Phase 3 (AID 2283596). The method in brief:
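Cells were seeded at 4000/well, rested 5 h at 37C, then dosed with DMSO compound solutions (217-fold dilution) for 16 h. CCF4-AM substrate was loaded for 2 h at room temperature, and the 460/530 nm emission ratio was fitted for gain of signal versus DMSO.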

As for `CN(C)C`, the outcome in assay [1], in assay [2], in assay [3], in assay [4], in assay [5] and in assay [6] was inactive. Also, the outcome in assay [7] was inactive.
Take `O=S1(=O)CC=CC1`: the outcome in assay [1], in assay [2], in assay [8], in assay [4], in assay [5] and in assay [6] was inactive. Besides, the outcome in assay [7] was inactive.
Consider `CCCCCCCCCOS(=O)(=O)O`, for which the compound was called inactive in assay [1], in assay [2], in assay [8], in assay [4], in assay [5] and in assay [6]. Also, the result in assay [7] was inactive.
Turning to `NC(N)=S`, the result in assay [1], in assay [2], in assay [3], in assay [8], in assay [5] and in assay [6] was inactive. Besides, in assay [7], the outcome was inactive.
Regarding `CC1(C)CC(N)CC(C)(CN)C1` (stereo unspecified), the result in assay [1], in assay [2], in assay [3], in assay [8], in assay [4] and in assay [5] was inactive. Also, the compound was classed as inactive in assay [6] and in assay [7].
Take `NC(=O)c1cccnc1`: the result in assay [1], in assay [2], in assay [8], in assay [4], in assay [5] and in assay [6] was inactive. Besides, the result in assay [7] was inactive.
With `CCC(C)C1CCCCC1=O` (stereo unspecified), the compound was classed as inactive in assay [1], in assay [2] and in assay [6].
On to `O=C(OCc1ccccc1)c1ccccc1O`, for which the call in assay [1], in assay [2], in assay [3], in assay [8], in assay [4] and in assay [5] was inactive. For the same compound, the compound was classed as inactive in assay [6] and in assay [7].
Turning to `CCCCCCCCOC(C)=O`, the call in assay [1], in assay [2], in assay [8], in assay [4] and in assay [7] was inactive.
`CCOC(=O)C(=O)OCC`: the call in assay [1], in assay [2], in assay [3], in assay [8] and in assay [5] was inactive.
For the compound `S=c1[nH][nH]c(=S)s1`, the outcome in assay [1], in assay [2], in assay [4], in assay [5] and in assay [7] was inactive.
Turning to `CC(O)COCC(C)O` (stereo unspecified), the compound was called inactive in assay [1], in assay [2], in assay [3], in assay [8], in assay [4] and in assay [5]. The compound was classed as inactive in assay [6] and in assay [7].
As to `ClCCOCCOCCCl`, the call in assay [1], in assay [2], in assay [8], in assay [5], in assay [6] and in assay [7] was inactive.
As to `C=CCCCCCCCCC(=O)OCC`, the result in assay [1], in assay [2], in assay [3], in assay [4], in assay [5] and in assay [6] was inactive. In addition, the outcome in assay [7] was inactive.
With `CC(=O)c1ccc(O)cc1`, the result in assay [1], in assay [2], in assay [3], in assay [8], in assay [5] and in assay [6] was inactive. Moreover, the outcome in assay [7] was inactive.
As for `CN(C)c1ccc(C=O)cc1`, the outcome in assay [1], in assay [2], in assay [3], in assay [8], in assay [6] and in assay [7] was inactive.
On to `CCCCN(CCCC)CCCCCCN(CCCC)CCCC`, for which the compound was called inactive in assay [1], in assay [2], in assay [3], in assay [8], in assay [5] and in assay [7].
With `CCCO`, the outcome in assay [1], in assay [2], in assay [8], in assay [4], in assay [5] and in assay [6] was inactive.
`OC[C@@H](O)[C@H](O)[C@@H](O)[C@@H](O)CO`: the result in assay [1], in assay [2], in assay [3], in assay [8], in assay [4] and in assay [5] was inactive. Also, the outcome in assay [6] was inactive.
As to `CCCCCCC(O)CCOC(C)=O` (stereo unspecified), the outcome in assay [1], in assay [2], in assay [3], in assay [8], in assay [5] and in assay [6] was inactive. In addition, the outcome in assay [7] was inactive.
With `COc1ccc(C(C)=O)cc1`, the call in assay [1], in assay [2], in assay [5], in assay [6] and in assay [7] was inactive.
As for `CC(C)(O)CCc1ccccc1`, the outcome in assay [1], in assay [2], in assay [8], in assay [5] and in assay [7] was inactive.
Regarding `CCCCCCCCCCCCN1CCOCC1`, the call in assay [1], in assay [2], in assay [3], in assay [8], in assay [5] and in assay [6] was inactive.
Consider `CC(C)C(=O)OCC=Cc1ccccc1`, for which the compound was called inactive in assay [1], in assay [2], in assay [8], in assay [4], in assay [5] and in assay [6]. Further, the outcome in assay [7] was inactive.
Take `COc1ccccc1NC(=O)CC(C)=O`: the call in assay [1], in assay [2], in assay [3], in assay [8], in assay [4] and in assay [5] was inactive. Also, the compound was called inactive in assay [6] and in assay [7].
As for `CCCCCCCCCO`, the outcome in assay [1], in assay [2], in assay [3], in assay [8], in assay [4] and in assay [6] was inactive.
Regarding `C/C=C(\C)C(=O)OC/C=C(\C)CCC=C(C)C`, the compound was classed as inactive in assay [1], in assay [2], in assay [8], in assay [5] and in assay [7].
For the compound `CCCCCCCC1CCCC1=O` (stereo unspecified), the outcome in assay [1], in assay [2], in assay [8], in assay [4], in assay [5] and in assay [6] was inactive. Moreover, the outcome in assay [7] was inactive.
Turning to `CC/C=C\CCOC(=O)C(C)C`, the compound was called inactive in assay [1], in assay [2], in assay [3], in assay [4] and in assay [5].
Consider `CCCc1ccc(N)cc1`, for which the outcome in assay [1], in assay [2], in assay [8], in assay [4], in assay [5] and in assay [7] was inactive.
As for `CC(=O)CCc1ccc(O)cc1`, the call in assay [1], in assay [2], in assay [8], in assay [4], in assay [5] and in assay [6] was inactive. Besides, the result in assay [7] was inactive.
One may read the AC50 as the concentration at which the activity in the assay is half-maximal. For `N=C1N=C(N)c2ccccc21`, the call in assay [1], in assay [6] and in assay [7] was inactive. Further, the AC50 in assay [2] is 28.4 µM (active); in assay [8], 27.3 µM (active); in assay [5], 13.3 µM (active).
In the case of `O=[N+]([O-])c1cc(N(CCO)CCO)ccc1NCCO`, the compound was classed as inactive in assay [1], in assay [2], in assay [3], in assay [8], in assay [4] and in assay [6]. The outcome in assay [7] was inactive.
With `CCCCCC1C(=O)CCC1CC(=O)OC` (stereo unspecified), the compound was classed as inactive in assay [1], in assay [2], in assay [8], in assay [5], in assay [6] and in assay [7].
As to `COC(=O)C(C)Oc1ccc(Oc2ncc(C(F)(F)F)cc2Cl)cc1` (stereo unspecified), the result in assay [1], in assay [2], in assay [3], in assay [8], in assay [4] and in assay [6] was inactive.
